# Screening results as filed in PubChem BioAssay.
# This is a sample that favours compounds with a hit; in the whole collection about 2.3% have one here.
# M1 PAM: human M1 muscarinic receptor positive allosteric modulators, primary screen, CHO-K1 cells, Fluo-8 calcium fluorescence, 1536-well; activation, % at 3 µM; 360,000 tested, 0.088% active; Muscarinic acetylcholine receptor M1 (Homo sapiens), P11229; AID 588819, 2011; CHO-K1 hM1, ACh EC20; 0% = ACh EC20, 100% = maximal ACh; in the data active = activation above about 19%, passing the limit was not always enough
# Target sequence (P11229 whole entry, looked up): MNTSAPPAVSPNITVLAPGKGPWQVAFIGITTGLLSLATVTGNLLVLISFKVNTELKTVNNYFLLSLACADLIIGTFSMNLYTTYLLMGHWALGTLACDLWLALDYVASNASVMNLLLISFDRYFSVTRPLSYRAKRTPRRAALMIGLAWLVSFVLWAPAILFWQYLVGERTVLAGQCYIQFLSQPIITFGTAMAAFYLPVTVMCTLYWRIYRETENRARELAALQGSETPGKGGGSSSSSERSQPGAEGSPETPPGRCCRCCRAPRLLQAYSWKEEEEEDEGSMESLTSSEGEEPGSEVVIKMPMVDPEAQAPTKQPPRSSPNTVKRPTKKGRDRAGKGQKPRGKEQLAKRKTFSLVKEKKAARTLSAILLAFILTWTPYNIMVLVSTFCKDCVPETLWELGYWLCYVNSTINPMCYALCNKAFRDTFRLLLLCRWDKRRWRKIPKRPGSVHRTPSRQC
# CHO-K1 Ca ag: counter-screen for M1 agonists: effect in parental CHO-K1 cells. activation, % at 3 µM. Fluo-8 calcium fluorescence; scaled to maximal ATP response, vehicle zero. 360,000 tested, 0.48% active; in the data active = activation above about 15%;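 also: untransfected CHO-K1 host cells lacking M1 receptor as counterscreen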
# CHRM1 agonist: human M1 muscarinic receptor agonists, primary screen, Fluo-8 calcium fluorescence, CHO-K1 cells, HTS. 360,000 tested, 0.33% active. CHO-K1 hM1, agonist mode; 0% DMSO, 100% acetylcholine EC100. Muscarinic acetylcholine receptor M1 (Homo sapiens), P11229. activation, % at 3 µM;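 active = activation above the run's mean compound activation plus 3 SD, cut at about 16% in these data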;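 also: peak over basal fluorescence ratio within a 140 s kinetic read after compound addition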
# CHO-K1 Ca antag: M1 antagonist counterscreen hit in parental CHO-K1 cells | ATP-induced calcium, Fluo-8 fluorescence | inhibition, % at 3 µM | 360,000 tested, 0.6% active | AID 602250;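 active = inhibition above a per-plate cutoff, the plate's mean sample inhibition plus 3 SD, cut at about 24% in these data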
# CHRM1 antagonist: human M1 muscarinic receptor antagonists, primary screen, CHO-K1 cells, Fluo-8 calcium fluorescence, 1536-well; Muscarinic acetylcholine receptor M1 (Homo sapiens), P11229; CHO-K1 hM1, ACh EC80 antagonist; inhibition, % at 3 µM; 360,000 tested, 1.3% active;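 active = percent inhibition above its own plate's cutoff, namely the mean of that plate's compound wells plus 3 SD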;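 also: peak over basal fluorescence ratio during 140 s after agonist addition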
# M1 PAM parental: nonselective calcium activators in parental CHO-K1 cells, primary screen, counter-screen for M1 PAM project, cell-based, Fluo-8 calcium fluorescence, full deck, 1536-well; ATP EC20; 0% at ATP EC20, 100% at ATP max; activation, % at 3 µM; 360,000 tested, 0.02% active;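 active = activation above the run cutoff, the mean activation of all test compounds plus 3 SD, cut at about 40% in these data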;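 also: peak over basal fluorescence ratio in a 140 s read after ATP addition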
# Hits are given with their value; 0 = inactive; - = no result shown.
SMILES,M1 PAM,CHO-K1 Ca ag,CHRM1 agonist,CHO-K1 Ca antag,CHRM1 antagonist,M1 PAM parental
CC1C(=O)N(Cc2cn(Cc3ccco3)nn2)CCS(=O)(=O)N1Cc1ccc(-c2ccc(Cl)cc2)cc1 (stereo not drawn),0,0,0,28,0,0
O=C(NCCc1ccc(Cl)cc1)C1CCCN(c2ncnc3c2nc2n3CCCCC2)C1 (stereo not drawn),0,0,0,0,0,0
c1ccc(CN2CCN(c3ncccn3)CC2)cc1,0,0,0,0,0,0
COc1ccc(S(=O)(=O)N(CC(=O)Nc2ccc3c(c2)OCO3)c2ccccc2OC)cc1,0,0,0,0,31,0
O=C(Nc1ccc(OC(F)(F)F)cc1)C1CCCN(C(=O)c2ccc(Cl)cc2)C1 (stereo not drawn),0,20.0,0,0,0,0
COc1cc(OC)cc(-c2cc3nc(C)c(CCC(=O)O)c(C)n3n2)c1,0,0,0,39,0,0
COc1ccccc1N1CCN(C(=O)c2ccc(CS(=O)(=O)c3ccccc3OC)o2)CC1,0,0,17,0,0,0
COC(=O)c1ccc2nc(NC(=O)C(C)(C)C)sc2c1,0,17,0,0,0,0
O=C(Nc1ccccc1C(=O)Nc1nnc(C(F)(F)F)s1)c1ccccc1Cl,0,28,0,27,34,0
O=C(Nc1ccc(OC(F)F)c(Cl)c1)Nc1ccc2c(c1)OCO2,0,0,0,27,0,0
O=C(c1ccccc1)N1CCN(S(=O)(=O)c2ccccc2)CC1,0,0,0,0,102,0
CC(C)=N/N=C(\c1cccc([N+](=O)[O-])c1)C12CN3CN(CN(C3)C1)C2,0,0,0,0,62,0
O=C(Nc1ccc(S(=O)(=O)N2CCCc3ccccc32)cc1)C1CCCO1 (stereo not drawn),0,0,0,0,39.8,0
CCN(CC)C(=O)N1CCN(S(=O)(=O)c2ccccc2)CC1,27.7,0,0,0,0,0
Cc1ccc(CC(=O)Nc2ccncc2)cc1,0,0,0,36.1,0,0
CCOC(=O)/C(C#N)=C/C=C1\C=Cc2ccccc2N1CC,0,0,0,0,0,0
CCn1c(SCC(=O)Nc2ccc(N(C)C)cc2)nnc1-c1ccco1,0,0,0,0,0,0
COc1ccc(N2CCN(S(=O)(=O)c3c(C(=O)N4CCOCC4)c(C)n(C)c3C)CC2)cc1,0,0,0,0,0,0
Nc1c(C(=O)C2CC2)sc2nc(-c3cccs3)cc(C(F)(F)F)c12,0,0,19,0,0,0
COCCCNc1nc(SCc2ccccc2)nc2sc3c(c12)CCC3,0,0,0,25,0,0
COc1ccc(/C=N/NC(=O)c2ccc(CN3c4cccc5cccc(c45)S3(=O)=O)cc2)cc1,0,0,16,0,0,0
O=C(Nc1ccnn1C1CCN(C2CCC2)CC1)c1ccccc1Cl,0,0,0,45.8,0,0
O=C(C[n+]1cc(-c2ccccc2)n2c1CCC2)c1cccs1,0,0,0,0,0,0
CC1(C)Oc2ccc3ccc(=O)oc3c2/C(=C/NNC(N)=S)C1=O,0,0,0,0,0,0
Cc1cc(C(=O)CN2C(=O)NC(CC(C)C)C2=O)c(C)n1C1CC1 (stereo not drawn),0,0,0,0,0,0
SMILES,M1 PAM,CHO-K1 Ca ag,CHRM1 agonist,CHO-K1 Ca antag,CHRM1 antagonist,M1 PAM parental
CN(C)N(Cc1ccccc1)C(=O)C(O)(c1ccccc1)c1ccccc1,0,0,0,0,0,0
CN1CCN(c2ccc(NC(=S)NC(=O)c3cccc4c(Br)cccc34)cc2)CC1,0,0,0,0,0,0
COc1ccc(-n2c(SC)nc3sc4c(c3c2=O)CCN(C)C4)cc1,0,0,0,0,70,0
CC/C(CC(C)(C)c1ccccc1)=N\O,0,0,0,0,0,0
c1ccc(C2[C@H]3CN(CC4CCCCC4)[C@H](c4ccccc4)C34CC2(c2cccnc2)C4)cc1 (stereo partly drawn),0,0,0,0,74,0
O=C(NC(NC(=S)Nc1ccc(Cl)c(Cl)c1)C(Cl)(Cl)Cl)c1ccco1 (stereo not drawn),0,0,0,29.0,0,0
O=C(OC1CCOC1=O)c1ccc(Cl)c(S(=O)(=O)N2CCOCC2)c1 (stereo not drawn),0,0,0,0,0,0
O=C1C(=O)N(CCCc2ccccc2)c2ccccc21,0,0,18,0,0,0
O=C(NCC1CCN(Cc2cccc(Cl)c2)CC1)C1CCCN(c2ncnc3c2nc2n3CCCCC2)C1 (stereo not drawn),0,0,0,0,75.3,0
COC(=O)CN(c1cc([N+](=O)[O-])ccc1OC)S(C)(=O)=O,0,17,0,0,0,0
COc1ccc(NC(=O)CCN2CCN(S(=O)(=O)c3cc(Cl)ccc3OC)CC2)cc1,0,0,0,0,0,62
CCc1nc2ccc(C(=O)NCCOc3ccc(OC)cc3)cn2c1N(CCC(C)C)CCN(C)C,0,0,34,0,0,0
CCOC(=O)C1CCCN(C(=O)c2cc3c(OC)c(OC)c(OC)cc3[nH]2)C1 (stereo not drawn),0,0,0,0,0,0
O=C(COC(=O)Cc1ccsc1)NC(c1ccccc1)c1ccccc1,0,0,0,0,0,0
CCC(=O)c1ccc(OCc2ccccc2)c(OC)c1,0,0,0,0,0,0
O=C(Cn1cccc1C(=O)c1ccccc1)NCc1ccccc1,0,0,0,0,0,0
Cc1ccc(C)c(OCCC(=O)OCC(=O)NCc2ccccc2)c1,0,0,0,0,0,0
COc1ccc(C(=O)NCCNc2ccccc2[N+](=O)[O-])cc1,0,0,0,0,0,0
CC(=O)CC(c1ccccc1)S(=O)(=O)c1ccc(C)cc1 (stereo not drawn),0,0,0,0,26.5,0
COc1cccc(CN2CCN(Cc3cccn3-c3cccnc3)CC2CCO)c1 (stereo not drawn),0,0,0,0,0,0
O=C(Nc1ccc(Cl)c(C(F)(F)F)c1)[C@@H]1CC=C[C@@H]2CCN(C3CC3)C(=O)[C@@H]21,0,0,0,0,0,47.4
O=C(NCCCN1CCOCC1)C(=O)N/N=C/c1c2ccccc2cc2ccccc12,0,0,0,0,65,0
CC(C)(C)c1ccc(OCC(O)CSc2ncn[nH]2)cc1 (stereo not drawn),0,0,0,0,0,0
